Drawing on PubChem BioAssay (NCI), this text covers growth for eight molecules.

Test systems include NCI-H23 lung; NCI-H226 lung; NCI-H322M lung; HOP-62 NSCLC; NCI-H460 lung; NCI-H522 lung; A549/ATCC NSCLC; 786-0 renal; COLO 205 colon; DU-145 prostate; K-562 leukemia; MALME-3M melanoma; MDA-MB-231 breast; RXF 393 renal; SF-268 CNS; SF-295 CNS; SF-539 CNS; UACC-257 melanoma; M14 melanoma; HOP-92 NSCLC.
Holding throughout (assay): NCI-60 one-dose screen, 48 h (100 = growth as untreated, 0 = no growth, -100 = all killed)
Common to all, as to conditions: 10 µM unless noted

The panel holds about 83,000 compounds, 20% with a hit somewhere; the sample as a whole holds those more often.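 Cell lines were cultured in 96-well plates, exposed to a single compound concentration, and assessed for percent growth 48 hours later.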 Values without a mark were called inactive. Active and inactive are the calls of the source. The calls were made as follows: active = growth percent below 10; inactive = the rest.

Regarding `CN(CCC#N)c1ccc(/C=C2\NC(=O)NC2=O)cc1`, the growth in the test with NCI-H23 lung was 89.5%; in the test on NCI-H226 lung, 96.7%; with NCI-H322M lung, 103%; in the test with HOP-62 NSCLC, 99.3%; with NCI-H460 lung, 98.4%; with NCI-H522 lung, 38.7%. The growth in the test with A549/ATCC NSCLC was 111%; with 786-0 renal it was 88%; with COLO 205 colon, 95.8%; in the test on DU-145 prostate, 124%; in the test on K-562 leukemia it was 107%; in the test with MALME-3M melanoma it was 113%. Further, the growth is 101% in the test with MDA-MB-231 breast; 113% with RXF 393 renal; 117% in the test on SF-268 CNS; 112% in the test with SF-295 CNS; 91.3% in the test on SF-539 CNS; 93.4% with UACC-257 melanoma. In addition, the growth with M14 melanoma is 96.4%.

`O=C(/C=C/c1cccc(Cl)c1)c1cccc(OCCCCOc2cccc(C(=O)/C=C/c3cccc(Cl)c3)c2)c1`: the growth with NCI-H23 lung was 89.3%; in the test with NCI-H226 lung, 99.7%; in the test with NCI-H322M lung it was 92.2%; in the test with HOP-62 NSCLC, 107%; with NCI-H460 lung, 98.7%; in the test with HOP-92 NSCLC, 78.6%. The growth is 85.4% in the test on A549/ATCC NSCLC; 98.8% with 786-0 renal; 76% in the test with COLO 205 colon; 97.4% with DU-145 prostate; 91.4% with K-562 leukemia; 96.8% in the test on MALME-3M melanoma. Further, the growth in the test on MDA-MB-231 breast is 97.1%; in the test on RXF 393 renal, 89.9%; in the test on SF-268 CNS, 96.6%; in the test with SF-295 CNS, 103%; in the test with SF-539 CNS it was 96.6%; with UACC-257 melanoma, 89.7%. The growth with M14 melanoma is 85.5%.

Regarding `CCOC(=O)C1=C(C)N=C2SC=C(c3ccccc3)N2[C@H]1c1cn[nH]c1-c1ccc(Cl)cc1`, the growth was 51.2% in the test with NCI-H23 lung; 66.4% with NCI-H226 lung; 78.7% with NCI-H322M lung; 63% with HOP-62 NSCLC; 43.3% with NCI-H460 lung; -1.56% (active) in the test with HOP-92 NSCLC. Moreover, the growth in the test with A549/ATCC NSCLC was 56.4%; in the test with 786-0 renal, 49.6%; in the test on COLO 205 colon, 57.1%; in the test on DU-145 prostate, 64.6%; in the test with K-562 leukemia it was 40.5%; in the test on MALME-3M melanoma, -27.9% (active). The growth with MDA-MB-231 breast was 41.9%; with RXF 393 renal, 61.2%; in the test on SF-268 CNS, 44.8%; with SF-295 CNS, 41%; in the test on SF-539 CNS, 44.4%; with UACC-257 melanoma, 52.6%. Moreover, the growth with M14 melanoma was 47.7%.

As to `COC(=O)c1c2c(c(C)[n+]([O-])c1C)C(=O)C=CC2=O`, the growth in the test with NCI-H23 lung is -68.3% (active); in the test on NCI-H226 lung, -91.9% (active); in the test on NCI-H322M lung, 2.39% (active); with HOP-62 NSCLC, -65.4% (active); in the test on NCI-H460 lung, 2.35% (active); in the test on NCI-H522 lung it was -70.1% (active). Moreover, the growth in the test on A549/ATCC NSCLC is 15.8%; in the test on 786-0 renal, -29.9% (active); in the test on COLO 205 colon, -78.5% (active); in the test on DU-145 prostate it was -78.6% (active); in the test with K-562 leukemia it was 10.5%; in the test on MALME-3M melanoma it was -87.8% (active). Also, the growth in the test with MDA-MB-231 breast is 0.888% (active); in the test with RXF 393 renal, -76.2% (active); in the test on SF-268 CNS, -0.514% (active); in the test with SF-295 CNS it was 19%; in the test with SF-539 CNS, -98.2% (active); in the test on UACC-257 melanoma, -80.8% (active). The growth in the test with M14 melanoma is -82.8% (active).

In the case of `Oc1c(Cl)cc(Cl)c2ccc(Cn3cc(-c4cccc(C(F)(F)F)c4)nn3)nc12`, the growth is 90% in the test with NCI-H23 lung; 90.1% in the test on NCI-H226 lung; 102% in the test on NCI-H322M lung; 97.5% in the test on HOP-62 NSCLC; 101% in the test with NCI-H460 lung; 55.8% in the test on HOP-92 NSCLC. For the same molecule, the growth with A549/ATCC NSCLC was 97.9%; in the test with 786-0 renal, 95.6%; in the test with COLO 205 colon, 92.9%; in the test on DU-145 prostate it was 63%; with K-562 leukemia, 5.87% (active); in the test on MALME-3M melanoma, 75.8%. Further, the growth in the test on MDA-MB-231 breast is 101%; with RXF 393 renal, 33.7%; with SF-268 CNS it was 88.9%; with SF-295 CNS it was 99%; in the test with SF-539 CNS, 75.2%; with UACC-257 melanoma, 69.1%. Also, the growth in the test on M14 melanoma is 62.4%.

For the molecule `O=C(CCCCCCN1CC(=O)N2[C@@H](C3CCCCC3)c3[nH]c4ccccc4c3C[C@H]2C1=O)NO`, the growth with NCI-H23 lung was 72.2%; in the test on NCI-H226 lung, 97.1%; in the test on NCI-H322M lung it was 79%; in the test on HOP-62 NSCLC it was 65.9%; in the test on NCI-H460 lung it was 61.1%; in the test on HOP-92 NSCLC, 59.1%. The growth is 86.5% in the test with A549/ATCC NSCLC; 88% in the test with 786-0 renal; 62.9% in the test with COLO 205 colon; 80% with DU-145 prostate; 31.1% in the test with K-562 leukemia; 37.5% in the test with MALME-3M melanoma. Moreover, the growth was 82.9% with MDA-MB-231 breast; 65.2% in the test with RXF 393 renal; 106% with SF-268 CNS; 89.2% in the test with SF-295 CNS; 69.3% in the test with SF-539 CNS; 54.1% in the test on UACC-257 melanoma. Also, the growth in the test on M14 melanoma was 63.8%.

Take `N#C/C(=C\c1ccc(-c2ccc(Cl)cc2)o1)c1ccc(Cl)cc1`: the growth in the test with NCI-H23 lung was 63.2%; in the test with NCI-H226 lung it was 30%; with NCI-H322M lung, 69.2%; with HOP-62 NSCLC, 46.8%; in the test on NCI-H460 lung, 10.3%; with NCI-H522 lung it was 81%. Besides, the growth with A549/ATCC NSCLC was 35.4%; with 786-0 renal it was -0.442% (active); in the test with COLO 205 colon, 77.1%; in the test on DU-145 prostate, 82.1%; in the test on K-562 leukemia, 82.4%; in the test on MALME-3M melanoma, 62.9%. In addition, the growth in the test on MDA-MB-231 breast was 32.6%; in the test with RXF 393 renal it was 62.8%; with SF-268 CNS, 81.2%; in the test with SF-295 CNS, 51.9%; with SF-539 CNS, 56.9%; in the test on UACC-257 melanoma it was 100%. The growth in the test on M14 melanoma was 81.4%.

In the case of `Cc1ccc(C)c2c1C(O)(C#Cc1ccccc1)c1ccccc1C2(O)C#Cc1ccccc1` (stereo unspecified), the growth was 92.4% in the test on NCI-H23 lung; 89.9% in the test on NCI-H226 lung; 55.8% with NCI-H322M lung; 75.1% with HOP-62 NSCLC; 23.8% in the test on NCI-H460 lung; 3% (active) in the test with HOP-92 NSCLC. The growth in the test with 786-0 renal is 70.5%; in the test on COLO 205 colon, 48.4%; with DU-145 prostate, 87%; with K-562 leukemia, 22.2%; in the test on MALME-3M melanoma, 39.2%; with MDA-MB-231 breast, 77%. Further, the growth was 64.5% with RXF 393 renal; 56.5% in the test with SF-268 CNS; 4.71% (active) with SF-295 CNS; 56.8% with SF-539 CNS; 63% with UACC-257 melanoma; 58.9% with M14 melanoma.
